Spn DPM-DC inh: S. pneumoniae DPM-DC inhibition; calls only at 10 µM; actives 0.49% (n = 65,000); purified DPM-DC, PK/LDH coupled NADH fluorescence;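 active = the 320 compounds with the highest percent inhibition in the single-dose primary screen, excluding strongly autofluorescent ones, cut at about 32% in these data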;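 also: kinetic rate of NADH fluorescence loss reporting ADP formed by the decarboxylase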
Fluor 339 460: intrinsic fluorescence of library compounds, ex339/em460 – biochemical, MLSMR library, data from DPM-DC assay, artefact control, profiling panel. fluorescence fold increase at 10 µM. actives 5.5% (n = 65,000). compound autofluorescence, ex339/em460 nm, NADH buffer; hits give high values; 1 = no-compound wells, NADH background;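 active = at 10 µM, mean starting fluorescence two-fold or more over control wells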;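 also: signal is the first read of a kinetic run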
Spn MK inh: blocks S. pneumoniae mevalonate kinase; actives 0.48% (n = 65,000); purified MK, PK/LDH-coupled NADH absorbance 340 nm; inhibition, % at 10 µM;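 active = ranked among the strongest by inhibition in the single 10 µM screen, a fixed top-ranked set picked for dose follow-up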
PMK inhibit: S. pneumoniae PMK inhibition. purified PMK, PK/LDH-coupled NADH absorbance 340 nm. inhibition, % at 10 µM. actives 0.49% (n = 65,000). AID 539;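 active = top-ranked compounds by inhibition in the single 10 µM screen, taking a fixed number of the strongest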
NADH enzymes: inhibitors of enzymes used to reach an NAD/NADH endpoint | coupled PK/LDH NADH assays, four targets | IC50, µM (series often up to 10 µM) | actives 0.02% (n = 65,000);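 active = single-dose screening hits from any of four coupled enzyme assays that gave an IC50 when retested across doses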;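 also: the DPM-DC format reads NADH fluorescence rather than 340 nm absorbance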
Abs 340nm: compound absorbs light at 340 nm | AID 708 | fold change at 10 µM | compound absorbance at 340 nm, fold over control | 65,000 tested, under 10 active;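 active = at 10 µM dose, initial 340 nm absorbance at least 2 fold that of control wells; inactive = change under 2 fold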;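 also: initial absorbance extrapolated from kinetic A340 decline of NADH oxidation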
Each line names hits and unclear results; the compound was inactive in the other large screens. This is a sample that favours compounds with a hit; in the whole collection about 6.3% have one here.

O=C(CSCc1ccc(Cl)cc1)c1ccco1	none
COc1cc(-c2cc3nc(C)c(C)c(=O)n3[nH]2)cc(OC)c1OC	Fluor 339 460 2
O=c1c2cc(N3CCOCC3)ccc2[nH]c(=S)n1CCN1CCCC1	Fluor 339 460 2.6
CC1CCc2c(sc3nc(C4CC4)nc(SCC(=O)NCc4ccco4)c23)C1 (configuration not stated)	none
CCOc1ccccc1OCC(=O)Nc1ccc(N2CCCCC2)cc1	Spn DPM-DC inh active
CCOC(=O)C1CCCN(C(=O)CCn2nc(-c3ccccc3)ccc2=O)C1 (configuration not stated)	none
CCN(CC)C(=O)CSc1ncnc2c(-c3cccs3)nsc12	Fluor 339 460 2.6
CC1N=C2c3ccccc3N=C(SCc3cc(=O)n4ccccc4n3)N2C1=O (configuration not stated)	none
CC1(CC(=O)O)C(=O)N=C2C=CC=CN21 (configuration not stated)	Fluor 339 460 2.1 (not shown: Spn DPM-DC inh)
C=CCn1c(=NC(=O)C2CC2)sc2cc(NC(C)=O)ccc21	Fluor 339 460 2.11 (not shown: Spn DPM-DC inh)
Cc1cc(C)n(-c2ccc(C(=O)Nc3nnc(C4CC4)s3)cc2)n1	none
CCOC(=O)CC(=O)CSc1nnc(Cn2c(=O)sc3ccccc32)n1C	none
Brc1ccccc1-c1nnc(CSc2nnc3sc4ccccc4n23)o1	none
COc1cc2[nH]c(=O)n(CCCC(=O)N3CC=C(c4ccccc4)CC3)c(=O)c2cc1OC	none
COc1ccc(-c2cc(C(F)(F)F)n3nc(C(=O)N4CCCCC4)cc3n2)cc1	Fluor 339 460 2.3 (not shown: Spn DPM-DC inh)
CCOC(=O)N1CCC(NC(=O)Cn2c3ccccc3c3cn[nH]c(=O)c32)CC1	none
O=C(CN1C(=O)CCC1=O)Nc1nc(-c2nc3ccccc3s2)cs1	Fluor 339 460 2.1 (not shown: Spn DPM-DC inh)
Cc1csc2ncc(C(=O)NCc3ccccn3)c(=O)n12	Fluor 339 460 2.1 (not shown: Spn DPM-DC inh)
CCOc1ccc(OCC)c(NC(=O)CN2CCN(c3cccc(C)c3)CC2)c1	Spn MK inh 71
O=c1[nH]c2cc3c(cc2cc1CN(Cc1ccccc1)Cc1nnnn1Cc1ccco1)OCCO3	Fluor 339 460 2.5
CC(C)CC(C(=O)Nc1oc(-c2ccco2)c(-c2ccco2)c1C#N)N1C(=O)c2ccccc2C1=O (configuration not stated)	none
Cc1cc(-c2ccccc2)nc(N2CCN(c3ccccn3)CC2)n1	none
N#Cc1c(-c2ccco2)cc(-c2cccnc2)nc1N	Fluor 339 460 3.7 (not shown: Spn DPM-DC inh)
Cc1nn(-c2ccccc2)c2sc(C(=O)n3cccn3)cc12	Fluor 339 460 2.2 (not shown: Spn DPM-DC inh)
Cc1cc(C(=O)CSc2nncs2)c(C)n1-c1ccc2c(c1)OCO2	none
C=CCN(CC=C)c1nc2ccccc2nc1C(C#N)C(=O)OCCOC (configuration not stated)	Fluor 339 460 2.2
Cc1c(C(=O)NCC2CCCO2)oc2ccc(S(=O)(=O)N3CCCC3)cc12 (configuration not stated)	none
NC(=O)c1cnn2c(C(F)(F)F)cc(-c3ccccc3)nc12	Fluor 339 460 2.15
Cn1c(NC(=O)c2ccco2)c(-c2ccccc2)c(=O)c2ccccc21	none
CN(C(=O)C1CCOC1)c1nnc(-c2ccccn2)s1 (configuration not stated)	none
O=c1c2ccccc2nnn1CSc1nnc(-c2ccc3c(c2)OCO3)o1	none
CCCC(=O)N(Cc1cc2cc(C)ccc2[nH]c1=O)c1ccccc1OC	none
O=C(NCc1ccco1)c1cc2nc(-c3ccc4c(c3)OCO4)cc(C(F)(F)F)n2n1	Fluor 339 460 3.7 (not shown: Spn DPM-DC inh)
Cc1cccc2cc3c(NC(=O)CC(C)C)nn(C)c3nc12	Fluor 339 460 2.9
O=C(O)c1cc(-c2cccs2)nc2cc3c(cc12)OCCO3	Fluor 339 460 2.1 (not shown: Spn DPM-DC inh)
COc1ccc(-c2cc(C(F)(F)F)n3nc(C(=O)NCc4ccco4)cc3n2)cc1	Fluor 339 460 2.18 (not shown: Spn DPM-DC inh)
Cc1n[nH]c(=S)n(/N=C/c2ccccn2)c1=O	PMK inhibit 43
O=C(CCNc1n[nH]c(=O)[nH]c1=O)N1CCOCC1	none
COc1ccc(-c2nn3c(-c4ccccn4)nnc3s2)cc1OC	Spn DPM-DC inh active
COc1cccc(CN2CCN(C(=O)c3cccc4ccccc34)CC2)c1OC	none
CCCC(=O)Nc1cccc(NC(=O)CN2CCN(c3ccccc3OC)CC2)c1	PMK inhibit 27.0
COc1ccc(NC(=O)c2oc3ccccc3c2NC(=O)C2CC2)cc1	none
O=C(Cc1coc(-c2ccc(F)cc2)n1)NCc1ccccc1	none
O=C(c1cc2ccccn2n1)N1CCN(Cc2ccccc2)CC1	none
CC(C)(C)NC(=O)CSc1ncnc2c1nnn2Cc1ccccc1Cl	PMK inhibit 40.0
CCS(=O)(=O)c1ccc(O)c(NC(=O)Nc2ccccc2)c1	Spn MK inh 42.0
Cc1cc(N2CCN(C)CC2)nc2ccc(NC(=O)c3ccc(Br)o3)cc12	none
c1ccc(Cc2nnc3sc(-c4ccc5c(c4)OCO5)nn23)cc1	Fluor 339 460 3.54 (not shown: Spn DPM-DC inh)
Cc1ccc(S(=O)(=O)Nc2nc3ccccc3nc2NCc2ccco2)cc1	none
CCOC(=O)N1CCN(c2ccc3nnnn3n2)CC1	none
Cc1nc2c(ccc3nc(NC(=O)c4ccc5c(c4)OCCO5)sc32)s1	Fluor 339 460 2.4
Cc1occc1C(=O)NC1CCCCCC1	none
Cc1cc(N2CCC(C)CC2)nc2ccc(N3C(=O)CCC3=O)cc12	Fluor 339 460 5.04 (not shown: Spn DPM-DC inh)
CCn1c(COc2cccc(OC)c2)nnc1SCC(=O)Nc1cccc(OC)c1	none
Cc1ccc2nc(-c3ccccn3)cc(C(=O)NC3CCN(C)CC3)c2c1	Fluor 339 460 2.95
Cc1ccc(NC(=O)c2ccccc2O)cc1	none
CCC(=O)Nc1nc2ccccc2n1Cc1ccc(C)cc1	none
COc1ccc2c(c1OC)C(=O)OC2CC(=O)c1ccc(N(C)C)cc1 (configuration not stated)	none
O=C(c1cnn2c(C(F)F)cc(-c3ccccc3)nc12)N1CCSCC1	none
CC(C)C(=O)N(Cc1cc2ccccc2[nH]c1=O)C(C)C	none
O=c1c2ccccc2nc(-c2ccccc2)n1Cc1ccco1	none
CCOC(=O)C1=C(C)NC(SCC(=O)Nc2cc(C)on2)=C(C#N)C1c1cccs1 (configuration not stated)	none
CCN(C(=O)COc1cc(=O)n(C)c2ccccc12)c1cccc(Cl)c1	none
Cc1ccc(C2NC(=O)NC3=C2CCc2ccccc23)cc1 (configuration not stated)	Fluor 339 460 2.61
COc1ccccc1-c1nn2c(C(F)(F)F)nnc2s1	Fluor 339 460 3
CCC(C)c1ccc2oc(-c3ccc(NC(=O)Cn4cnc5c(=O)n(C)c(=O)n(C)c54)cc3)nc2c1 (configuration not stated)	Fluor 339 460 3.7 (not shown: Spn DPM-DC inh)
Cc1c(C(=O)N2CCc3ccccc32)oc2c1C(=O)CC(C)(C)C2	none
O=C(NCCN1CCOCC1)Nc1ccc(Cl)cc1Cl	none
CC(C)(C)NC(=O)CN(C(=O)C1(C)CC(=O)N=C2C=CC=CN21)C1CCCC1 (configuration not stated)	Fluor 339 460 3.8 (not shown: Spn DPM-DC inh)
COc1ccc(C(=O)Nc2ccc3oc(-c4cccc(F)c4)nc3c2)cc1OC	Fluor 339 460 2.1 (not shown: Spn DPM-DC inh)

Screening results from PubChem.
